Measured values published in PubChem BioAssay.
Calls of active or inactive are those of the source.

What was measured:
[1] = molecular target: Albumin (Bos taurus) (UniProt P02769); assay: bovine serum albumin binders on microarray, profiling panel, artefact control for SMM control protein annotation, biochemical, small-molecule microarray, Alexa647 label, 635/667 nm fluorescence (AID 1118); settings: BSA-A647 binding, fluorescence 635 nm, higher = more signal;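 further: score merges 667 nm emission intensity and signal-to-noise per printed compound spot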
[2] = small-molecule microarray binders of probe aXIP, primary screen, biochemical, NeuroSMM set, 635/667 nm fluorescence (AID 1119); settings: higher = more signal, called active from +8 up or from −8 down;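 further: probe is the protein aXip251-270 applied at 1 µg/mL to compound-printed slides; binding of probe to printed compounds measured as 667 nm fluorescence plus signal to noise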
[3] = small-molecule binders of probe aNOTCH3, primary screen, biochemical, small-molecule microarray, 635/667 nm fluorescence (AID 1120); settings: higher = more signal;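 further: probe is a biotin-tagged antibody raised against NOTCH3 rather than NOTCH3 protein; score merges spot fluorescence near 667 nm with spot signal to noise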
[4] = small-molecule binders of probe aNOTCH2, primary screen, biochemical, small-molecule microarray, 635/667 nm fluorescence (AID 1121); settings: higher = more signal;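 further: score merges feature fluorescence read at 667 nm with its signal to noise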
[5] = molecular target: Carbonic anhydrase 2 (Homo sapiens) (UniProt P00918); assay: CAII small-molecule binders, profiling panel, biochemical, small-molecule microarray, Alexa647-labelled CAII (AID 1122); settings: CAII-A647 binding fluorescence, higher = more signal
[6] = COS7 lysate on small-molecule microarray, probe aHis, 635 nm (AID 1123); settings: COS7 cell lysate, fluorescence, higher = more signal;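 further: z-score combines 667nm fluorescence intensity with signal-to-noise per printed compound spot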
[7] = compound binding in COS7 lysate, probe aLAP1, primary screen, cell lysate, small-molecule microarray (AID 1124); settings: probe aLAP1, fluorescence, higher = more signal;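 further: lysate comes from COS7 cells expressing LAP1 and is applied at 0.3 µg/mL; score merges spot fluorescence near 667 nm with signal-to-noise over triplicate slides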
[8] = test system: Sam68 (KHDRBS1); assay: Sam68 small-molecule binders, primary screen, biochemical, small-molecule microarray, 635 nm fluorescence (AID 1125); settings: small-molecule microarray binding, higher = more signal;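 further: score merges 667 nm channel intensity with signal to noise over triplicate slides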
[9] = test system: Chordin-like protein 2 (CHRDL2); assay: CHRDL2 small-molecule binders, primary screen, biochemical, small-molecule microarray, 635 nm fluorescence (AID 1126); settings: small-molecule microarray binding, fluorescence 635 nm; higher = more signal;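 further: printed compound slides probed with Chrdl2 protein at 4 µg/mL for 1 h at 4 C; score merges 667 nm emission intensity with signal to noise over three replicate slides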
[10] = molecular target: Concanavalin-A (Canavalia ensiformis) (UniProt P02866); assay: ConA small-molecule binders, primary screen, artefact control for SMM control protein annotation, biochemical, small-molecule microarray, Alexa647 label, 635 nm (AID 1127); settings: ConA-A647 binding fluorescence, higher = more signal;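 further: z combines 667 nm emission intensity with signal-to-noise across three replicate slides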
[11] = anti-His antibody binders, primary screen, artefact control for SMM control protein annotation, biochemical, small-molecule microarray, 635 nm fluorescence (AID 1128); settings: anti-His Alexa647 antibody binding, higher = more signal;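 further: score merges feature fluorescence with signal-to-noise for each printed compound spot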
[12] = test system: Human papillomavirus type 1a E7 protein (residues 1-88); assay: HPV1a E7 small-molecule binders, primary screen, biochemical, small-molecule microarray, residues 1-88, 635 nm (AID 1129); settings: small-molecule microarray binding, fluorescence 635 nm; higher = more signal
[13] = molecular target: Focal adhesion kinase 1 (Homo sapiens) (UniProt Q05397); assay: small-molecule microarray binders of FAK, primary screen, biochemical, 635/667 nm fluorescence, BSA, DTT (AID 1130); settings: PTK2 binding, 635 nm fluorescence, higher = more signal;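 further: composite of spot emission at 667 nm and signal to noise over triplicate slides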
[14] = test system: Fibrinogen (Alexa647-labelled); assay: fibrinogen binders on compound microarrays, profiling panel, artefact control for SMM control-protein annotation, biochemical, small-molecule microarray, 635/667 nm fluorescence (AID 1131); settings: fibrinogen-A647 binding fluorescence, higher = more signal;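 further: z-score merges 667 nm fluorescence with per-spot signal-to-noise over triplicate slides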
[15] = molecular target: Follistatin (Homo sapiens) (UniProt P19883); assay: follistatin binders on small-molecule microarrays, primary screen, biochemical, small-molecule microarray, 635/667 nm fluorescence (AID 1132); settings: FST binding, 635 nm fluorescence, higher = more signal
[16] = molecular target: Fibroblast growth factor 2 (Homo sapiens) (UniProt P09038); assay: FGF2 binders on small-molecule microarrays, primary screen, biochemical, small-molecule microarray, 635/667 nm fluorescence (AID 1133); settings: small-molecule microarray binding, FGF2, fluorescence 635/667; higher = more signal
[17] = mitochondrial membrane potential change in A549 cells, profiling panel, cell-based, JC-1 fluorescence, basal, 24 h, 100 nL (AID 1138); settings: higher = more signal;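 further: A549 lung adenocarcinoma cells under basal conditions with no added stimulus; test concentration not given here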
[18] = test system: Lefty1; assay: Lefty1 binders on small-molecule microarrays, primary screen, biochemical, small-molecule microarray, 635/667 nm fluorescence (AID 1139); settings: small-molecule microarray binding, fluorescence 635/667; higher = more signal
[19] = test system: wheat germ agglutinin (Triticum aestivum), Alexa647-labelled; assay: wheat germ agglutinin binders on compound microarrays, profiling panel, artefact control for SMM control-protein annotation, biochemical, small-molecule microarray, 635/667 nm fluorescence (AID 1140); settings: WGA-A647 binding, 635 nm fluorescence, higher = more signal;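 further: score merges 667 nm feature emission with signal to noise over triplicate slides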
[20] = molecular target: Luciferin 4-monooxygenase (Photinus pyralis) (UniProt P08659); assay: firefly luciferase enzyme inhibitors, primary screen, biochemical, luminescence, purified enzyme, 2006 set (AID 1141); settings: SteadyGlo luminescence, 30 min, higher = more signal, called active from +8 up or from −8 down;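 further: cell-free assay with purified firefly luciferase at 100 ng per well in PBS; test concentration not given here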
Luciferin 4-monooxygenase (Photinus pyralis), sequence (P08659 whole entry, looked up): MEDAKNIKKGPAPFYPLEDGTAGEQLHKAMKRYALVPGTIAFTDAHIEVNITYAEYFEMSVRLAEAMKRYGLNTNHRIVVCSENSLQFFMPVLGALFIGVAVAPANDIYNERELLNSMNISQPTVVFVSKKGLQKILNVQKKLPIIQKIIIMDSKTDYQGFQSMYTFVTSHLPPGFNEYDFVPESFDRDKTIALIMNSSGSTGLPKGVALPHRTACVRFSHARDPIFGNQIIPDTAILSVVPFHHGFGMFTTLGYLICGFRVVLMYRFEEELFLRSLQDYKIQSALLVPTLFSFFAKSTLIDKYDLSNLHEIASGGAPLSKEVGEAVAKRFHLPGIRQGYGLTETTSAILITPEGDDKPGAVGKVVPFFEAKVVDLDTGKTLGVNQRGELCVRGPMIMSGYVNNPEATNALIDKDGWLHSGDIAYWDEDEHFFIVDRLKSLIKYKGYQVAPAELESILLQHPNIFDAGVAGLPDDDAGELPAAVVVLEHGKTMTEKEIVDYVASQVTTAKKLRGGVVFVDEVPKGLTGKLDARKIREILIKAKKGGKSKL

Concanavalin-A (Canavalia ensiformis), sequence (P02866 whole entry, looked up): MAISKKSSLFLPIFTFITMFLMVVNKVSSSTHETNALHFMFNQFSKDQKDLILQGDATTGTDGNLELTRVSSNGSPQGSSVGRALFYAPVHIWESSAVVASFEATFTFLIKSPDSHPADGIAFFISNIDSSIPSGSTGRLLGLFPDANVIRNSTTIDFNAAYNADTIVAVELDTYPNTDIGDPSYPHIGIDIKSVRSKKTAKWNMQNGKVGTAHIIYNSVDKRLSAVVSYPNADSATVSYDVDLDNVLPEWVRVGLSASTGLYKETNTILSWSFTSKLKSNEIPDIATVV
Albumin (Bos taurus), sequence (P02769 whole entry, looked up): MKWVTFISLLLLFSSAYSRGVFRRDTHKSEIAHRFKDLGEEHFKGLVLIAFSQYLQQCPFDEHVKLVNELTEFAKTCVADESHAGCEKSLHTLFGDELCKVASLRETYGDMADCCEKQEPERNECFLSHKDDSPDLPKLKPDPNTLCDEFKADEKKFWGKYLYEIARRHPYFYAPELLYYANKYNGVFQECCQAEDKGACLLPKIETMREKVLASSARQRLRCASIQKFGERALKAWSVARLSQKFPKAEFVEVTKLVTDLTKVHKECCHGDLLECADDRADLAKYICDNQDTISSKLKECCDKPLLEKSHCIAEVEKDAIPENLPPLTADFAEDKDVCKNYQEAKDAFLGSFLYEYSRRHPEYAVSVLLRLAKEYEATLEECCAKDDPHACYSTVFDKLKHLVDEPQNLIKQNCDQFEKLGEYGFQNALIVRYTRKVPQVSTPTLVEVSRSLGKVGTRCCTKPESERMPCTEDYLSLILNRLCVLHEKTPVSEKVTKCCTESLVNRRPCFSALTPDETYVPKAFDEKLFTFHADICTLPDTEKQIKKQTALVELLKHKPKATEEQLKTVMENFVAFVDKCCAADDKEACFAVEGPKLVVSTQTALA
Follistatin (Homo sapiens), sequence (P19883 whole entry, looked up): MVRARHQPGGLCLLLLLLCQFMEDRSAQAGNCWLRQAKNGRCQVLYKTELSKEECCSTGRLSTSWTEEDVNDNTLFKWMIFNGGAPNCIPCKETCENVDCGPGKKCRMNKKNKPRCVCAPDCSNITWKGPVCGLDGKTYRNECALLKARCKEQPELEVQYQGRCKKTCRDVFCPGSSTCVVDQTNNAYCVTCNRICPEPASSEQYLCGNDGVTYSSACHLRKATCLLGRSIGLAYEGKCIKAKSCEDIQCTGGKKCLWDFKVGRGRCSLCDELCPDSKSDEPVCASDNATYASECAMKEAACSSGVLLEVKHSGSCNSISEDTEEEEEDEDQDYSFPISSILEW
Fibroblast growth factor 2 (Homo sapiens), sequence (P09038 whole entry, looked up): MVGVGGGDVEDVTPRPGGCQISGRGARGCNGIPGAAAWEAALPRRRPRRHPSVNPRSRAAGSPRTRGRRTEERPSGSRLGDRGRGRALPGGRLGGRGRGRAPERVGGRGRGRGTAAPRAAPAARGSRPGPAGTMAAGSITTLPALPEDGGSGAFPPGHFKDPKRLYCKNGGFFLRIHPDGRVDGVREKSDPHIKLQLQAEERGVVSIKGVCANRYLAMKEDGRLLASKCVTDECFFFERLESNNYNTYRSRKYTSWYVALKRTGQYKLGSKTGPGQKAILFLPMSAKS
Focal adhesion kinase 1 (Homo sapiens), sequence (Q05397 whole entry, looked up): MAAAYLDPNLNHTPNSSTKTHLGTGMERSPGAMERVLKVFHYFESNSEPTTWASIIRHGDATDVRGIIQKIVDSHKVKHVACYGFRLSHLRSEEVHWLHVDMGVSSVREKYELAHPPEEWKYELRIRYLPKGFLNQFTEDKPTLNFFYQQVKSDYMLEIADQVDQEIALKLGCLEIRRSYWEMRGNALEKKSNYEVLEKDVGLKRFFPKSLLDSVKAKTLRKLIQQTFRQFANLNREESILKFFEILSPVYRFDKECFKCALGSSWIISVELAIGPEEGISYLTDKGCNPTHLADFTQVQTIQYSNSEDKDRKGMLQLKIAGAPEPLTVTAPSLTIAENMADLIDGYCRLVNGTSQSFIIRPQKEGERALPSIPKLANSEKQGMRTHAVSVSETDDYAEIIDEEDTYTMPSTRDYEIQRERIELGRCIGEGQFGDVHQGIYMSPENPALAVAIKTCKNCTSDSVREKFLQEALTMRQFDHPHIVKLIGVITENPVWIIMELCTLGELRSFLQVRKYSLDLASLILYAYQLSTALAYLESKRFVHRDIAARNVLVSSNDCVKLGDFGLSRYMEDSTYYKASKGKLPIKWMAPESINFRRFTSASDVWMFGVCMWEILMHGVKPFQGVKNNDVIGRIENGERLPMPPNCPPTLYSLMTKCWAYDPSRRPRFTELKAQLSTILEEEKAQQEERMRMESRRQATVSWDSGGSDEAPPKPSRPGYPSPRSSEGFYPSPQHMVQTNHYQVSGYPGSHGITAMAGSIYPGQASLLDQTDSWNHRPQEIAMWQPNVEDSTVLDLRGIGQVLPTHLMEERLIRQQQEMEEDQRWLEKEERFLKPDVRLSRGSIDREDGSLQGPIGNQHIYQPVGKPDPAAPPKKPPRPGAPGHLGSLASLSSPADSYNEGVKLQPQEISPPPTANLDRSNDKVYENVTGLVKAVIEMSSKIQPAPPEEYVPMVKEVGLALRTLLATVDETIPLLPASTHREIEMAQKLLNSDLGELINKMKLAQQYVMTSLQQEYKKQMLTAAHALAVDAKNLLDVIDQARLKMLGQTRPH

| SMILES | composite z-score [1] | composite Z-score [2] | composite z-score [3] | composite z-score [4] | composite z-score [5] | composite z-score [6] | composite z-score [7] | composite z-score [8] | composite z-score [9] | composite z-score [10] | composite z-score [11] | composite z-score [12] | composite z-score [13] | composite z-score [14] | composite z-score [15] | composite z-score [16] | z-score [17] | composite z-score [18] | composite z-score [19] | z-score [20] |
| --- | --- | --- | --- | --- | --- | --- | --- | --- | --- | --- | --- | --- | --- | --- | --- | --- | --- | --- | --- | --- |
| O=C(Nc1cc(Br)ccc1C(=O)NCc1cccc(O)c1)c1ccccc1 | 0.8 | -0.0662 (inactive) | 0.151 | -0.0901 | 0.62 | 0.891 | 0.808 | 0.778 | 0.279 | 1.18 | 1.95 | 1.02 | 0.243 | 0.828 | 0.0635 | 0.324 | 0.252 | -0.241 | 1.01 | -0.0565 (inactive) |
| COCCCNC(=O)[C@@]1(Cc2ccccc2)COC(c2ccc(OCCCO)cc2)=N1 | 0.838 | 0.6 (inactive) | 0.0813 | -0.0307 | 0.739 | 3.02 | 0.77 | 1.31 | -0.554 | 0.825 | 2.66 | 1.21 | 0.953 | 1 | 0.645 | 0.986 | 0.814 | -1.07 | 0.509 | 0.272 (inactive) |
| COC(=O)[C@@]1(Cc2ccc(OC)cc2)[C@H]2c3cc(C(=O)N4CCCC4)n(CCc4ccc(O)c(OC)c4)c3C[C@H]2CN1C(=O)c1ccccc1 | 0.952 | 0.683 (inactive) | 0.23 | 0.12 | 0.742 | 2.28 | 0.191 | -0.295 | -0.508 | 0.173 | 0.772 | 0.23 | 0.717 | 0.219 | -0.625 | -0.46 | -0.0583 | -1.78 | 0.0523 | 0.551 (inactive) |
| Cc1ccc(F)cc1S(=O)(=O)N[C@@H]1CCN(C(=O)c2ccc(OC(C)C)cc2)C1 | 0.0765 | -0.107 (inactive) | 0.116 | -0.184 | -0.0494 | 0.644 | 0.194 | 1.13 | 0.686 | 0.0897 | 1.42 | 1.16 | 0.485 | 0.371 | 0.485 | 1.24 | 0.946 | 0.913 | 0.557 | -0.457 (inactive) |
| C=C(/C(=C/C[C@@H](OC(=O)c1ccncc1)c1ccccc1OCCO)c1cnc2ccccc2c1)C(C)C | 0.635 | 0.718 (inactive) | 0.306 | 0.0002 | 0.935 | 1.5 | 0.497 | 1.3 | 1.45 | 1.19 | 1.18 | 0.896 | 0.204 | 0.963 | 1.45 | 1.87 | 0.494 | 1.65 | 0.869 | -1.08 (inactive) |
| CCC[C@@H]1C[C@@]1(CCC)[C@@H](NC(=O)c1ccco1)c1ccc(Cl)cc1 | -0.638 | -0.392 (inactive) | -0.173 | -0.0324 | -0.464 | -0.241 | -0.0117 | -1.48 | -0.493 | -0.517 | -0.348 | -1.71 | -0.386 | -0.495 | -0.388 | -0.882 | 0.523 | -0.769 | -0.493 | -0.31 (inactive) |
| NC(=O)NCC#Cc1ccc2c(c1)[C@]1(C(=O)N2)[C@H](c2ccc(OCCO)cc2)N2[C@H](c3ccccc3)[C@H](c3ccccc3)OC(=O)[C@H]2[C@@H]1C(=O)N1CCCCCCC1 | 0.435 | 5.46 (inactive) | 2.08 | 1.13 | 0.894 | 2.81 | 0.669 | 1.23 | 1.13 | 1.14 | 0.418 | 1.18 | 1.08 | 0.41 | 1.39 | 1.15 | -1 | 1.64 | 1.44 | -0.254 (inactive) |
| CN(C)C(=O)[C@]1(Cc2ccccc2N=[N+]=[N-])N=C(c2ccc(OCCCO)cc2)O[C@@H]1c1ccccc1CN=[N+]=[N-] | 0.828 | -0.136 (inactive) | 0.473 | -0.0349 | 0.684 | 2.53 | 0.635 | 1.3 | -0.21 | 0.875 | 1.28 | 1.25 | 0.651 | 1.06 | 1.23 | 1.06 | 0.417 | 0.624 | 0.763 | -0.307 (inactive) |
| COCCCNC(=O)[C@@]1(Cc2ccccc2I)c2ccccc2C(=O)N(Cc2ccccc2Cl)[C@H]1c1ccc(CO)cc1 | 0.681 | 0.432 (inactive) | -0.0492 | -0.139 | 0.344 | 0.184 | 0.438 | 0.902 | -0.105 | 0.752 | 1.25 | 0.494 | 0.692 | 0.912 | 0.583 | -0.125 | 0.723 | 0.246 | 0.897 | 1.29 (inactive) |
| COC(=O)[C@@]1(Cc2ccc(F)cc2)[C@H]2c3cc(C(=O)N(C)C)n(Cc4ccc(C)c(F)c4F)c3C[C@H]2CN1C(=O)c1ccccc1 | 0.751 | 0.818 (inactive) | 0.243 | 0.0742 | 0.713 | 3.15 | -0.0137 | 1.07 | -0.991 | 0.879 | 2.08 | 0.864 | 0.454 | 0.743 | 0.0662 | -0.769 | 1.33 | -0.413 | 0.854 | 0.0883 (inactive) |
| C=CCC(OC(C)=O)[C@@H]1[C@@H](N(Cc2cccc3ccccc23)C(=O)c2ccc(C)cc2)c2cc(OCCCO)ccc2N1C(=O)c1ccc2ccccc2c1 (stereo not given in full) | -0.0007 | 0.0941 (inactive) | 0.0311 | -0.0924 | 0.0697 | 0.583 | -0.27 | -0.044 | 0.224 | -0.525 | -0.204 | 0.133 | 0.0096 | 0.189 | 0.672 | 0.123 | 1.15 | 0.102 | -0.193 | -0.195 (inactive) |
